Compounds with a hit are over-represented: about 31% of the library has one in this group of screens.
CYP2C19 inhib: inhibitors of human CYP2C19. inhibition, % at 5 µM. P33261. CYP2C19 Supersomes, luciferin-H EGE luminescence, 30 min. AID 778. 96,000 compounds, 21% hits;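 active = CYP2C19 inhibition above a set limit at 5 µM in the primary screen, cut at about 50% in these data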
Target sequence (P33261 whole entry, looked up): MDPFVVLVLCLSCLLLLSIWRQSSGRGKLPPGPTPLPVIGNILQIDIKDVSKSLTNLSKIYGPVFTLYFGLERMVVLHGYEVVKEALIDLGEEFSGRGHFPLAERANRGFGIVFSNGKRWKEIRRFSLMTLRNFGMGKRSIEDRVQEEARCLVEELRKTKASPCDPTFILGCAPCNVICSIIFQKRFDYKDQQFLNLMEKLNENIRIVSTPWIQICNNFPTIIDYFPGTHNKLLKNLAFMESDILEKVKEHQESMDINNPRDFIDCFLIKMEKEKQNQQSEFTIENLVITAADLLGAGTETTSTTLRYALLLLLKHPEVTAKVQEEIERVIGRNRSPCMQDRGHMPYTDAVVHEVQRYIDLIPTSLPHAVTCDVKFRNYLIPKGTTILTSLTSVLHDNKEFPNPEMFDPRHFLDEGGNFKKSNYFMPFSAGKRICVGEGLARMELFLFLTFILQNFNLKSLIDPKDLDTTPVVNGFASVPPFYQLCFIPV
CYP2C9 act: activators of human CYP2C9; activation factor at 5 µM; P11712; AID 1024; recombinant CYP2C9, luciferin-H conversion, luminescence; stronger effect = higher value; factor 1 = untreated enzyme, 0 = blocked; 96,000 compounds, 1.4% hits;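 active = activation factor of 2 or more for CYP2C9 at a 5 µM dose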
CYP2C9 inhib: human CYP2C9 inhibition; AID 777; 96,000 compounds, 20% hits; CYP2C9 Supersomes, luciferin-H conversion, luminescence; inhibition, % at 5 µM; P11712;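 active = blocking of liver enzyme CYP2C9 beyond about 50% at 5 µM, limit read from the data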
PLAP act: activates human placental alkaline phosphatase. P05187. 96,000 compounds, 1.2% hits. activation fold at 20 µM. purified PLAP enzyme, luminescent substrate read-out; stronger effect = higher value; in the data active = activation fold above about 2
CYP2C19 activ: increases human CYP2C19 enzyme activity; P33261; recombinant CYP2C19, luciferin-H EGE luminescence; stronger effect = higher value; 0 = fully inhibited enzyme, 1 = untreated enzyme; activation factor at 5 µM; 96,000 tested, under 10 active; AID 1025;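 active = activation factor of at least 2 at 5 µM in the primary screen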
Each line names hits and unclear results; the compound was inactive in the other large screens.

COc1ccc2c(c1)[nH]c1c(=O)n(Cc3ccccn3)cnc12	CYP2C9 inhib 51
CCN=C1SC(C(=O)Nc2ccccc2)CC(=O)N1CC (configuration not stated)	none
CCOC(=O)c1ccc(NS(=O)(=O)c2cnc[nH]2)cc1	CYP2C9 inhib 98
Cc1cc(-c2cccnc2)c(C#N)c(SCC#N)n1	none
CC(C)C1CC(c2csc(N)n2)CCO1 (configuration not stated)	none
CCOC(=O)Cc1nnc(NC(=O)C(CC)Sc2nnc3c4ccccc4n(C)c3n2)s1 (configuration not stated)	CYP2C9 inhib 94
C=CCN(CC=C)Cc1c(C)[nH]c2ccc(C(=O)OCC)cc2c1=O	none
Cc1sc2ncnc(SCC(=O)NC3CC3)c2c1C	none
CC(=O)Nc1ccc(NC(=O)c2cc(C)nn2-c2ccccc2)cc1	none
CCOC(=O)c1cc(CC)sc1NC(=O)C(c1ccccc1)c1ccccc1	none
Cc1ncsc1CCSc1nc2ccccc2c(=O)n1C	CYP2C19 inhib 77, CYP2C9 inhib 68
O=C(c1cc2sccc2n1Cc1ccccc1)N1CCc2ccccc21	CYP2C9 inhib 63
O=C(CSc1nnc(NC(=O)CN2CCOCC2)s1)Nc1ccccc1	none
Cc1ccc2nc3c(cc(C(N)=S)c(=N)n3CCCOC(C)C)c(=O)n2c1	CYP2C19 inhib 80.8
CCOC(=O)N1CCN(C(=O)c2csc3c2CCCCC3)CC1	CYP2C19 inhib 55.1, CYP2C9 inhib 76.5
Cc1nn(-c2ccccc2)c2c1C(c1cccs1)C(C#N)=C(N)O2 (configuration not stated)	CYP2C9 inhib 78.7
COc1nc(NC(C)=O)nc(C)c1Br	none
Cc1cnc(NC(=O)CSc2nnc(CNc3ccc(F)cc3)n2CC2CCCO2)s1 (configuration not stated)	none
O=S(=O)(Nc1nc2ccccc2nc1NCc1ccco1)c1ccccc1	CYP2C9 inhib 98
O=C1c2ccccc2NC(c2cccc(F)c2)N1Cc1ccco1 (configuration not stated)	CYP2C19 inhib 92, CYP2C9 inhib 96
CC1CCC(NC(=O)c2cnccn2)CC1 (configuration not stated)	none
COC(=O)c1ccccc1NC(=O)c1cc2n(n1)C(C(F)F)CC(C(F)F)N2 (configuration not stated)	none
CC(C)(C)NC(=O)CN(Cc1cccnc1)C(=O)c1csnn1	none
O=S(=O)(Nc1ccc(O)c(Sc2nc3ccccc3s2)c1)c1ccc(Cl)cc1	none
COc1cc(C(=O)Oc2ccccc2/C=N/NC(=O)c2ccc(C)cc2)cc(OC)c1OC	CYP2C9 inhib 59
O=C(COC(=O)c1cccnc1)Nc1cccc(Cl)c1	CYP2C19 inhib 85.7, CYP2C9 inhib 69.1
CCOC(=O)c1cc2c(=O)[nH]ccc2nc1C	none
Cc1ccc(CNC(=O)CSCC(=O)O)cc1	none
OCCN1CCN(C(c2cccs2)c2ccc3cccnc3c2O)CC1 (configuration not stated)	none
COc1ccc(NC(=O)C2CCCCN2N)cc1OCC(C)C (configuration not stated)	CYP2C19 inhib 94
O=C(c1cc2ccccc2oc1=O)N1CCN(c2ccccn2)CC1	CYP2C19 inhib 77
Fc1ccccc1CNc1cc(Cl)cc(Cl)c1	none (no result: CYP2C19 inhib, CYP2C9 act, CYP2C9 inhib, CYP2C19 activ)
CCCn1c(SCC(=O)c2cc(OC)ccc2OC)nnc1-c1ccco1	CYP2C19 inhib 97.2
COCCn1c(SCC(=O)c2ccccc2)nc2c(c1=O)SC(C)C2 (configuration not stated)	CYP2C19 inhib 91.0, CYP2C9 inhib 95.7
C=CCN(CC=C)S(=O)(=O)c1ccc(NC(=S)NC(=O)c2ccc(-c3ccccc3)cc2)cc1	CYP2C9 inhib 61.6
O=C(CSc1nc2ccsc2c(=O)n1NC(=O)c1ccccc1)NCc1ccco1	CYP2C19 inhib 59.5, CYP2C9 inhib 64.5
Cn1ccnc1C(=O)c1cc(=O)c2ccccc2o1	none
CCOC(=O)Cc1nnc2c(Nc3ccccc3F)nc3nonc3n12	none
Cc1cc(C)n2nc(SCC(=O)N/N=C/c3ccccc3F)nc2n1	none
COCc1cc(=O)[nH]c2cc(NC(=O)C(C)(C)CCl)c(C)cc12	none
CC(C)N(C(=O)N1CCC(c2nc(-c3ccncc3)no2)CC1)C(C)C	CYP2C19 inhib 66.4
COC(=O)c1ccc(OCC(O)CN2CCC(C)CC2)cc1 (configuration not stated)	none
CC1(C)CC(=O)C2=C(C1)OC(N)=C(C#N)C2c1ccccc1 (configuration not stated)	CYP2C19 inhib 73
C(=C\c1ccccc1)/C=N/n1cnnc1	CYP2C19 inhib 84
CCOC(=O)c1sc(N)c(C#N)c1CSc1nnc(C2CC2)n1N	CYP2C19 inhib 88, CYP2C9 inhib 74
